Out of some 330,000 compounds screened, about 940 (0.28%) were called active. Cut-off read from the data, not from the text of the source: active = inhibition above about 12%; inactive = the rest. Shown is part of a subset that was picked to be rich in actives.
test: growth inhibition of E. coli expressing H. pylori AddAB, primary screen, AddAB inhibitor project, absorbance (AID 435030); conditions: at 11.9 µM, active compounds read high;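 note: 0% = vehicle wells of infected cells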

Row | Compound | inhibition
1 | FC(F)(F)c1ccc2nnc(-c3c(Cl)cccc3Cl)n2c1 | 2.64% (inactive)
2 | O=C(COC(=O)c1ccc([N+](=O)[O-])o1)NC12CC3CC(CC(C3)C1)C2 | 2.74% (inactive)
3 | CCOc1ccc(N(CC(=O)Nc2ccccc2F)S(=O)(=O)c2c(C)[nH]c(=O)[nH]c2=O)cc1 | 3.71% (inactive)
4 | Brc1cnc(N2CCCC2)nc1N1CCCCC1 | 2.22% (inactive)
5 | COc1ccc2cc(CCl)c(Cl)nc2c1 | -0.08% (inactive)
6 | Oc1cccc(/C=N/Nc2ccc(Cl)nn2)c1O | 13.3% (active)
7 | CCC(=C/c1sc2ccc3ccccc3c2[n+]1C)/C=C1\Sc2ccc3ccccc3c2N1C | 9.85% (inactive)
8 | CC1=C(C(=O)OC2CCCCC2)C(c2cccnc2)n2ncnc2N1 (configuration not stated) | 0% (inactive)
9 | CC(=O)NN1C(=O)c2ccccc2NC1c1ccccc1 (configuration not stated) | 0.33% (inactive)
10 | Cc1cc(C)n(-c2nnc(N3CCN(c4ccccc4)CC3)nn2)n1 | 1.11% (inactive)
11 | Cc1nn(C)c(C)c1Sc1ccccc1N | -0.51% (inactive)
12 | O=C(CCNC(=O)c1ccccc1)NN=Cc1ccc(Br)o1 | -1.39% (inactive)
13 | O=C(NNC(=O)C1C2CCC(C2)C1C(=O)O)c1ccc(Cl)cc1 (configuration not stated) | -0.52% (inactive)
14 | CN1CCN(c2cc3c(cc2F)c(=O)c(C(=O)O)cn3CCF)CC1 | 98.6% (active)
15 | O=C(CSc1ccc(-c2ccccn2)nn1)Nc1ccccc1 | 12.4% (active)
16 | NC(=O)C1CCN(C(=O)c2ccc3c(=O)n(Cc4cccc(Br)c4)c(=S)[nH]c3c2)CC1 | 1.96% (inactive)
17 | Cc1nn(CC#N)c(=O)n1N(C)c1ncc(C(F)(F)F)cc1Cl | -0.77% (inactive)
18 | O=C(NC(Cc1ccccc1)C(=O)O)/C(=C\c1ccccc1)NC(=O)c1ccco1 (configuration not stated) | 0.08% (inactive)
19 | O=C(NCC1CCCO1)C(C(=O)c1ccccc1)n1cc(Cl)ccc1=O (configuration not stated) | 99.8% (active)
20 | C=CCNC(=O)c1csc(-c2ccccc2)n1 | 0.48% (inactive)
21 | CC1CCN(C(=O)Cn2cc(C(=O)c3ccco3)c3ccccc32)CC1 | 0.41% (inactive)
22 | O=C(Nc1ccc2c(c1)CCC2)c1ccc(Br)s1 | 0.08% (inactive)
23 | COc1cccc(/C=N/Nc2ncc(C(F)(F)F)cc2Cl)c1O | 12.5% (active)
24 | O=C(NCC1CCCO1)/C(=C/c1ccc(Cl)cc1)NC(=O)c1ccccc1 (configuration not stated) | 3.87% (inactive)
25 | COc1ccc(C2/C=C\CN(CC(C)C)CC(=O)N2Cc2ccc(F)cc2)cc1 (configuration not stated) | 2.22% (inactive)
26 | CCOC(=O)N1CCC(Nc2c(NCCCN3CCN(c4ccc(OC)cc4)CC3)c(=O)c2=O)CC1 | 2.85% (inactive)
27 | COC(=O)C1(C)NC(c2ccc(F)cc2)C2C(=O)N(c3ccccc3)C(=O)C21 (configuration not stated) | 1.16% (inactive)

Source: PubChem BioAssay AID435030 (The Scripps Research Institute Molecular Screening Center, 2010)
